Test results from PubChem BioAssay (NCI).
The panel holds about 83,000 compounds, 20% with a hit somewhere; the sample as a whole holds those more often.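 48-hour exposure, single concentration, 96-well plates; percent growth endpoint where 0 means no net growth. Active: below 10.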 Values without a mark were called inactive. The source made the active and inactive calls.

Test system: MDA-MB-468 breast
Assay: NCI-60 one-dose screen, 48 h (100 = growth as untreated, 0 = no growth, -100 = all killed)
Details: 10 µM unless noted

Structure (SMILES) | growth
NCCNC(=O)c1cccc(COc2ccccc2NC(=O)c2cc(Br)c(Br)[nH]2)c1 | 85.1%
Clc1cccc(Cl)c1CSc1nc2ccccc2n2cccc12 | 18.9%
CCCCCCCCCCOC(c1ccccc1)c1ccccc1 | 92.1%
CN1C(=O)C2(NN=C(c3cccc4ccccc34)S2)c2ccccc21 (stereo not given) | 32.4%
COc1cccc(NC2=CC(=O)C(C)=C(C)C2=O)c1 | 25.8%
N#CC1=C(Nc2ccccc2Cl)SC(c2ccccc2O)NC1=O (stereo not given) | 122%
CC(=O)c1ccc(NS(=O)(=O)c2cccc(C(=O)Nc3ccc(Br)cc3)c2)cc1 | 15.3% [25 µM]
Cc1ccc(S(=O)(=O)n2cc(C(=O)C(=O)N3CCCCC3)c3ccccc32)cc1 | 40.2%
CCn1c(=O)n(C)c2c(=O)n(C)c(=O)n(C)c21 | 103%
Cc1cccc2nc3c(n12)C(=O)C(=O)c1ccccc1-3 | 79.9%
COc1cc(/C=N/n2cnc3oc(-c4ccccc4)cc3c2=N)cc(CN2CCN(C)CC2)c1O | 91.9%
O=C(O)c1cccc(S(=O)(=O)c2ccccc2)c1 | 94.7%
CSCc1ncc(-c2ccc(C(F)(F)F)cc2)c(NC2CCCCCC2)n1 | 85.7% [25 µM]
CCOC(=O)c1c(NC(=O)c2ccc(F)cc2F)sc2c1CCC(=O)C2 | 95.2%
COc1cc(C(=O)c2c(-c3ccccc3)oc3c(OC)cccc23)cc(OC)c1OC | 18.4%
CC(=O)Nc1cc(C)ccc1C | 76%
COc1nc2c(cc1S(=O)(=O)c1ccccc1)CCc1c-2cnn1-c1ccc(Cl)cc1 | 87.6%
Cc1cc(=O)oc2cc(Oc3nc(Br)cn4c(Br)cnc34)ccc12 | 41.4%
S=C(S)OCN1CCOCC1 | 99.1%
S=C1NCc2cncnc2N1 | 99.7%

Structure (SMILES) | growth
O=[N+]([O-])C=C(c1ccccc1)c1ccccc1 | -4.43% (active)
OCc1cccc(F)c1 | 68.9%
Cc1c(NC(=O)c2sc3nc4c(cc3c2N)CN(Cc2ccccc2)CC4)cccc1C(F)(F)F | -5.77% (active)
FC(F)(F)c1cccc(-c2nnn(Cc3cc(-c4cccc(Cl)c4)no3)n2)c1 | 102%
CC(=O)c1c(C)nc(SCC(=O)Nc2cccc(O)c2)n1-c1ccc(Cl)cc1 | 79.7%
C[n+]1ccc(Nc2ccc(NC(=O)c3ccc(Nc4cc[n+](C)c5ccc(N)cc45)cc3)cc2)cc1 | 94.8%
COc1ccc(CC(=O)Nc2nn3c(-c4cc(C(F)(F)F)cc(C(F)(F)F)c4)nnc3s2)cc1 | 48.4%
COC(=O)[C@]12CC[C@@H](C)[C@H](C)[C@@H]1C1=CC[C@@H]3[C@@]4(C)C[C@@H](OC(C)=O)[C@H](O)[C@@](C)(COC(C)=O)[C@@H]4[C@H](O)C[C@@]3(C)[C@]1(C)CC2 | -90.2% (active)
CCCCC1CCCC12NC(=O)NC2=O (stereo not given) | 112%
O=C1NC(=O)/C(=C/c2ccc(Cl)cc2Cl)N1 | 130%
COc1ccc(-c2csc(NC(=O)CSc3nc(-c4ccccc4)cc(=O)[nH]3)n2)cc1 | 14.9%
O=C(O)CCC(=O)c1ccc(C2CCCCCC2)cc1 | 105%
COc1c(B(O)O)cccc1-c1nc2ccc3[nH]ncc3c2c2c1C1CCC2C1 (stereo not given) | 89.9%
CCN(CC)c1ccc(C=O)c(OCc2cn(CC(=O)Nc3ccc(Cl)cc3)nn2)c1 | 63.5%
CCN(CC)CCCC(C)Nc1c2c(nc3ccc(OC)cc13)CCCC2 (stereo not given) | 98.8%
CN(C)CCN(Cc1ccccc1)c1ccc2ccccc2n1 | 92.6%
Cc1cc2c(c(C)c1Cl)C(=O)/C(=C/c1cccc([N+](=O)[O-])c1)O2 | 92.2%
CCCCCCCCOC(=O)c1ccccn1 | 107%
OCCc1ccc(Cl)cc1 | 103%
CC(C)=CCC[C@H](C)c1ccc(C)c2c1OCN(CCO)C2 | 82.5%
